Rows were chosen to be rich in hits. Some 1.1% of all compounds tested hit in one or more screens of this group.
MOR-DOR inv ag – inverse agonists of human mu-delta opioid receptor heterodimerization | P35372+P41143 | cell-based MOR-DOR heterodimer luminescence, inverse agonism | inhibition, % at 9.3 µM | 340,000 tested, 0.21% active | AID 504357; in the data active means inhibition above about 22%, passing the limit was not always enough;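 further: 0% = cells with DMSO and 100% = wells without cells with DMSO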
Target sequence (P35372 whole entry, looked up): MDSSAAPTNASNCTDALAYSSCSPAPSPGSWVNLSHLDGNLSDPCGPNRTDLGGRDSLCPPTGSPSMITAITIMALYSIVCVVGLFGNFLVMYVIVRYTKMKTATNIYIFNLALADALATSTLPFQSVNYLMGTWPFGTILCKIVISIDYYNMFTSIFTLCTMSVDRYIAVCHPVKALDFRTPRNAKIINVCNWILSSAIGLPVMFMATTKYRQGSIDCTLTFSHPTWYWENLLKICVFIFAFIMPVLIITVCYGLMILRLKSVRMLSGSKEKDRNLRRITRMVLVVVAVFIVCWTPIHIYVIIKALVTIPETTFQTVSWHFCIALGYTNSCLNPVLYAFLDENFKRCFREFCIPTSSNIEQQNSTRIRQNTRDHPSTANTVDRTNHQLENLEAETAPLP
Target sequence (P41143 whole entry, looked up): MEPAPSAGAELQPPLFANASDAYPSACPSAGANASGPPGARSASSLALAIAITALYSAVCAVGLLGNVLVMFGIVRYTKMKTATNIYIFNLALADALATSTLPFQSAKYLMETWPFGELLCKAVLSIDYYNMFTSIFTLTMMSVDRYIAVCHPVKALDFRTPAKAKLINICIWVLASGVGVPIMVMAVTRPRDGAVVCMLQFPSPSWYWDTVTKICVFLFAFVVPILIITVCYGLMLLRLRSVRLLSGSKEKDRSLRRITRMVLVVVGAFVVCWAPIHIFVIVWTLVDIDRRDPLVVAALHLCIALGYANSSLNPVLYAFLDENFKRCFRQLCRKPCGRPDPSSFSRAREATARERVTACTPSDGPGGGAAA
OPRM1-OPRD1 ag – OPRM1-OPRD1 heterodimerization agonism; P35372+P41143; cells, luminescence; activation, % at 9.3 µM; 340,000 tested, 0.3% active; AID 504326;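 further: 0% = vehicle-treated cells and 100% = reference agonist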
HTR5A ag ctr – counter-screen for OPRM1-OPRD1 agonists: human HTR5A agonism | activation, % at 9.3 µM | HTR5A agonist assay, luminescence, cell-based | AID 504692 | 340,000 tested, 0.61% active; in the data active means activation mostly above about 9.5%, no sharp cut-off; inactive means mostly below about 7.6%;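 further: 0% = cells with vehicle only and 100% = reference agonist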
HTR5A inv ag – counter-screen for OPRM1-OPRD1 inverse agonists: human HTR5A inverse agonism | 340,000 tested, 0.083% active | P47898 | inhibition, % at 9.3 µM | HTR5A cell line, luminescence; in the data active means inhibition mostly above about 23%, no sharp cut-off; inactive means mostly below about 18%;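 further: 0% = cells with DMSO and 100% = no-cell wells with DMSO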
A1 inh – inhibitors of the anti-apoptotic protein A1, read as caspase activation; caspase activation, % (concentration not given with the values); MEF A1-2A-BIM cells, Caspase-Glo 3/7 luminescence, 3 h; percent of clofoctol response, vehicle zero; AID 2462; 330,000 tested, 0.066% active;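 active means over half of replicate activation scores above 10%, or exactly half above 10 with the replicate mean above 10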
MOR-DOR ag conf – confirmation of human OPRM1-OPRD1 heterodimerization agonists; activation, % at 9.3 µM; cells, MOR-DOR heterodimerization, luminescence complementation; 830 tested, 45% active; shares compounds with OPRM1-OPRD1 ag; AID 504904;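 further: 0% = vehicle-treated cells and 100% = reference agonist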
HTR5A ag counter – counter-screen for OPRM1-OPRD1 agonists: human HTR5A agonism. shares compounds with OPRM1-OPRD1 ag. HTR5A agonist counterscreen, cell luminescence. activation, % at 9.3 µM. 830 tested, 8% active. AID 504905; in the data active means activation above about 17%;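 further: 0% = vehicle-treated cells and 100% = reference agonist response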
Starred values were filed as active, the others as inactive; i = inactive; . = no result given. Unless noted, no stated cut-off is given here; in the data, active means activation above about 18%; inactive means the rest.

SMILES | MOR-DOR inv ag | OPRM1-OPRD1 ag | HTR5A ag ctr | HTR5A inv ag | A1 inh | MOR-DOR ag conf | HTR5A ag counter
CC(C)(C)c1csc(N/N=C/c2ccc(O)cc2)n1 | -84 | 18* | -1 | 4 | 0 | 49* | 1
Cc1ccc(N=Nc2c(C)[nH][nH]c2=O)c(C)c1 | 16 | -3 | -2 | -1 | -1 | . | .
COc1cc(CNC(C)c2ccccc2)cc(Cl)c1OCC(=O)Nc1ccccc1 (centres undefined) | -118 | 21* | -4 | 10 | -1 | 12 | 12
Oc1ccc(/C=N/Nc2nc(-c3ccc(Cl)cc3)cc(C(F)(F)F)n2)cc1 | -124 | 24* | 5 | -14 | 1 | 0 | 2
Cc1cc(C)cc(NC(=O)/C(C#N)=C/c2cn(CC(=O)NCc3ccco3)c3ccccc23)c1 | -12 | 2 | 1 | -4 | 17* | . | .
COc1ccc(-c2nn(-c3ccccc3)cc2CNCc2cccnc2)c(F)c1 | -97 | 21* | -3 | 7 | 1 | -2 | -1
CSCCC(/C(O)=C(\C#N)c1nc2ccccc2[nH]1)N1C(=O)c2ccccc2C1=O (centres undefined) | -264 | 58* | 1 | -2 | -1 | 49* | 1
COc1ccc(CNCc2cn(-c3cccc(F)c3)nc2-c2ccc(C)o2)cc1 | i | 120* | 0 | 1 | 0 | 0 | 0
COc1cccc(NC(=O)Nc2ccc3c(c2)N(C)C(=O)CS3)c1 | 1 | 0 | 5 | 4 | -2 | . | .
CCOC(=O)C1=C(CN2CC(C)CC(C)C2)NC(=O)NC1c1ccc2c(c1)OCO2 (centres undefined) | -137 | 26* | -3 | 26 | -1 | 24* | 5
O=C(CSc1nnc(NC(=O)C2CC(=O)N(c3ccc(F)cc3)C2)s1)NCC1CCCO1 (centres undefined) | 7 | -1 | 0 | 1 | 0 | . | .
O=S(=O)(c1cccc2nonc12)N1CCCCC1 | 15 | -3 | -2 | 7 | 1 | . | .
C=CC[C@@H](CC(=O)N(CCO)Cc1ccccc1)C(=O)N[C@@H](COC(=O)[C@@H](CC=C)CC(=O)OC(C)(C)C)Cc1c[nH]c2ccccc12 | -131 | 29* | 9 | -54 | . | 2 | -3
COC(=O)c1ccc2c(=O)n(Cc3ccc4c(c3)OCO4)c(=S)[nH]c2c1 | 1 | 0 | 6 | -22 | 6.3* | . | .
CCNC(=S)NNc1nc(N2CCCCC2)nc(N2CCOCC2)n1 | 5 | -1 | 0 | 16 | 0 | . | .
Cc1ccc(NC(=O)Cn2nnc(C(=O)Nc3ccc(C)c(C)c3)c2N)cc1 | 4 | -1 | 4 | -14 | 2 | . | .
CNC[C@H](Cc1ccccc1)NC[C@@H](Cc1cccc2ccccc12)NCCc1ccc(C)cc1 | -167 | 30* | 1 | -11 | 1 | 4 | -1
COc1cc(C(=O)N/N=C(\C)c2ccc(NC(=O)Cc3ccccc3)cc2)ccc1O | 8 | -2 | -1 | -1 | 1 | . | .
Cc1ccc2sc(N(CCCN(C)C)C(=O)c3ccc(S(=O)(=O)N(C)Cc4ccccc4)cc3)nc2c1C | -260 | 40* | 0 | 0 | 0 | 1 | -2
COCCCNC(=O)/C(C#N)=C/c1c(N2CCN(C)CC2)nc2ccccn2c1=O | 10 | -2 | -2 | 6 | 1 | . | .
CCN(CC)Cc1c(O)ccc2occ(C(=O)c3ccccc3)c12 | 12 | -2 | -2 | 8 | 0 | . | .
CN(C)C(CNC(=O)c1ccc2ccccc2n1)c1ccccc1 (centres undefined) | -437 | 58* | 3 | -8 | -1 | -2 | 0
COC(=O)c1cccc(C23CC4(C2)[C@H](CN(Cc2cccnc2)[C@@H]4c2ccccc2)C3c2ccc(Cl)nc2)c1 (some centres undefined) | -127 | 23* | -2 | -5 | 0 | 29* | 0
Oc1ccc(-c2csc(Nc3ccc4c(c3)OCO4)n2)c(O)c1 | -20 | 4 | 0 | 6 | . | . | .
Cn1nnc(NC(=S)NC(=O)c2cccs2)n1 | 31 | -6 | -9 | 21 | -2 | . | .
SMILES | MOR-DOR inv ag | OPRM1-OPRD1 ag | HTR5A ag ctr | HTR5A inv ag | A1 inh | MOR-DOR ag conf | HTR5A ag counter
Cc1ccc(Cn2c(=N)n(CC(O)COc3ccccc3)c3ccccc32)cc1 (centres undefined) | -140 | 24* | -5 | 8 | -1 | 61* | 2
Cc1ccc(OCCOc2ccc(Br)cc2/C=N\NC(N)=O)cc1 | -98 | 20* | 8 | -20 | 0 | 1 | 71*
CN1CCN(C(c2ccc(Cl)cc2)c2cc(Cl)c3cccnc3c2O)CC1 (centres undefined) | -59 | 11 | 4 | -9 | 0 | . | .
Cc1ccc(S(=O)(=O)Nc2c(C)n(C)n(-c3ccccc3)c2=O)cc1C(=O)NCc1ccco1 | 11 | -3 | 12 | -33 | . | . | .
CN(Cc1ccccc1)C(=O)CCCn1c(=O)[nH]c2cc(Cl)ccc2c1=O | 6 | -1 | 13* | 13 | -1 | . | .
O=C(CCCCCn1c(=S)[nH]c2ccc(N3CCOCC3)cc2c1=O)NCc1ccc(Cl)cc1 | -11 | 2 | 13* | -35 | 1 | . | .
Cc1cc(Cl)ccc1Oc1ncc(CN2CCN(c3ccccc3)CC2)s1 | -6 | 1 | 3 | -23 | 1 | . | .
CCOc1ccc2ccccc2c1/C=N/NC(=O)CNC(=O)C(c1ccccc1)c1ccccc1 | -4 | 1 | 1 | 13 | 1 | . | .
COc1ccc(CN2CCC(N(CCc3ccccc3)Cc3ccccc3)CC2)c(OC)c1 | i | 107* | 3 | -9 | 0 | 3 | 7
Cc1ccc(NC(=O)CN(C)C(=O)c2cccc(S(=O)(=O)NCc3cccs3)c2)cc1 | 12 | -3 | 0 | 22 | 0 | . | .
Cc1cc(=O)oc2cc(OC(C(=O)O)c3ccccc3)ccc12 (centres undefined) | 4 | -1 | 11* | -41 | 0 | . | .
Cc1ccc(OCCNC(=O)c2ccc(NC(=O)CC3SC(N4CCCC4)=NC3=O)cc2)cc1 (centres undefined) | -16 | 3 | 8 | -23 | 1 | . | .
COc1ccc(NC(=O)COC(=O)CCCC2=NS(=O)(=O)c3ccccc3N2)cc1 | 13 | -3 | 3 | 17 | 1 | . | .
COc1cccc(-c2nn(-c3ccc(F)cc3)cc2C(=O)NCC2CCCO2)c1 (centres undefined) | -1 | 0 | -2 | 5 | 0 | . | .
CCCN1CCC(N(CCc2ccccc2)Cc2ccccc2)CC1 | -7 | 1 | -5 | 16 | 0 | . | .
COC(/C=C/Nc1ccc(C)c(C)c1)=C(C#N)C#N | 8 | -1 | 3 | -20 | 1 | . | .
Cc1ccc(N=C2C(=O)Nc3ccc(C)c(Br)c32)cc1 | 67* | -13 | -8 | 28 | 4 | . | .
CC(=O)Nc1ccc(NC(=O)Nc2ccc3c(c2)N(C)C(=O)CS3)cc1 | -150 | 21* | 2 | -5 | 0 | 3 | 2
